Assay outcomes (PubChem BioAssay)
hcDAF-12 act = H. contortus DAF-12 nuclear receptor activators, primary screen, cell-based, luminescence, HEK293, lit1-tk-luc reporter. HEK293 hcDAF-12 lit1-tk-luc reporter; 0% DMSO, 100% Δ7-dafachronic acid. activation, % at 6.8 µM. hit rate 1.4% among 370,000;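 active = activation above the mean of all tested compounds plus 3 SD, cut at about 5.5% in these data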
SMARCA2 activ = SMARCA2 (BRM) function activators, primary screen, cell-based, luminescence, high throughput; MG213 cells, MMTV-luciferase reporter, dexamethasone, overnight; activation, % at 9.1 µM; hit rate 1% among 370,000; AID 652017, 2013; in the data active = activation above about 7.8%
hgDAF-12 ag = H. glycines DAF-12 receptor agonists, primary screen, cell-based, luminescence, HEK293, GAL4 fusion, UAS-luciferase; HEK293 GAL4-hgDAF12 UAS-luciferase reporter, agonist luminescence; normalized to butyrate control; activation, % at 6.8 µM; hit rate 1.8% among 370,000; AID 687014, 2013;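 active = activation above a cutoff set at the mean of all screened compounds plus 3 SD, cut at about 10% in these data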
DAX1 StAR inh = DAX1 (NR0B1) inhibitors on StAR promoter, primary screen, cell-based, luminescence, SF-1 (NR5A1), full-length DAX-1; AID 652010, 2013; HEK293T StAR-luciferase reporter, SF-1/DAX-1 repression relief; hit rate 1.1% among 370,000; inhibition, % at 6.8 µM;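 active = inhibition above the mean over all tested compounds plus 3 SD, cut at about 3.6% in these data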;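 also: higher inhibition means more luminescence from relief of DAX-1 repression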
ssDAF-12 act = S. stercoralis DAF-12 nuclear receptor activators, primary screen, cell-based, luminescence, HEK293, GRIP1 co-expression, lit1-tk-luc; hit rate 1% among 370,000; activation, % at 6.8 µM; HEK293 ssDAF-12/GRIP1 lit1-tk-luc reporter; % of 3 µM dafachronic acid response;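 active = activation above the mean over all tested compounds plus 3 SD, cut at about 0.9% in these data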
SMARCA2 conf = SMARCA2 (BRM) function activators, confirmation, cell-based, luminescence, triplicate; MG213 cells, MMTV-luciferase with dexamethasone, overnight; MG213 cells expressing E1A, Rb sequestered; DMSO wells 0%, reference activator 100%; activation, % at 9.1 µM; hit rate 30% among 3,500; shares compounds with SMARCA2 activ;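 active = activation above its plate's cutoff, the mean activation of tested wells plus 3 SD, cut at about 7.9% in these data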
GAL4-VP16 Luc = GAL4-VP16 luciferase reporter activation, counter-screen for SMARCA2 (BRM) activator project, cell-based, pG5luc, luminescence, high throughput; HEK293 GAL4-VP16 pG5luc reporter; scaled: DMSO wells 0%, SAHA wells 100%; activation, % at 9.1 µM; hit rate 41% among 3,500; shares compounds with SMARCA2 activ; AID 686939, 2013;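 active = activation above the solvent-only control well mean plus 3 SD, averaged across control plates, cut at about 5.2% in these data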
Numbers stand for hits; - = inactive; . = no result shown. Most compounds without a hit are left out; they make up all but 4.2% or so of the library.

SMILES | hcDAF-12 act | SMARCA2 activ | hgDAF-12 ag | DAX1 StAR inh | ssDAF-12 act | SMARCA2 conf | GAL4-VP16 Luc
Cc1cc(C)n2nc(SCC(=O)Nc3ccc(F)cc3)nc2n1 | - | - | - | - | - | . | .
O=C(COc1ccccc1CNCc1ccccc1)Nc1ccccc1 | - | 9.9 | 11 | - | - | - | -
CN(C)S(=O)(=O)Oc1cccc(C(=O)Nc2ccc(Cl)c(Cl)c2)c1 | - | - | - | - | - | . | .
COc1ccc(Cl)cc1S(=O)(=O)N1CCN(C(=O)CSc2nc3ccccc3nc2N2CCCC2)CC1 | - | - | - | - | - | . | .
CCN(CC)C(=O)CN(C#N)c1nc(OC)nc(N(C)C)n1 | - | 8.9 | - | - | - | - | -
Cc1cccc(Cl)c1NC(=O)NCCCN1CCOCC1 | - | - | - | - | - | . | .
COc1ccc(-c2csc(N)n2)cc1 | - | - | - | - | - | . | .
CN(CCO)C1CN(Cc2cn(Cc3ccccc3C(F)(F)F)nn2)S(=O)(=O)C1 (stereo unspecified) | - | - | - | - | - | . | .
CC(O)CNc1nc2c(c(=O)n(Cc3ccccc3)c(=O)n2C)n1C (stereo unspecified) | - | 9.7 | - | - | - | - | -
COC(=O)C12CCCN1C1C(=O)N(Cc3ccc(C(N)=O)cc3)CC1C2 (stereo unspecified) | - | - | - | - | - | . | .
COc1ccc(CCC2(C)NC(=O)NC2=O)cc1 (stereo unspecified) | - | 8.1 | - | - | - | - | -
C[C@@H]1[C@H](c2ccccc2)OC(O)([C@H](Cc2ccccc2)NC(=O)OC(C)(C)C)CN1C (stereo partly specified) | - | . | - | . | - | . | .
O=C(CN1CCN(c2nc(-c3ccccc3)cs2)CC1)Nc1ccc(F)cc1F | - | - | - | - | - | . | .
COc1ccc(NC(=O)C[C@H]2C(=O)N(C3CCCCC3)C[C@@H]2CSC)cc1 | - | 8.3 | - | - | - | - | -
Cc1ccc2c(c1)sc[n+]2Cc1ccccc1 | - | 10 | - | - | - | - | 7.8
CN(C)C(=O)CCc1nc(-c2ccc(C(C)(C)C)cc2)no1 | - | 11.3 | - | - | - | - | 5.3
O=c1cc(-c2ccc(O)cc2)oc2ccccc12 | - | 9.0 | - | - | - | 12 | 9.0
O=C(Nc1ccc(C(O)(C(F)(F)F)C(F)(F)F)cc1)c1ccc(Cl)c([N+](=O)[O-])c1 | - | - | - | - | - | . | .
CS(=O)(=O)Nc1ccc(C(=O)Nc2ccc3ccccc3c2)cc1 | - | 8.4 | 11 | - | 1.3 | 16 | 7.2
COC(=O)CNC(=O)COC(=O)c1ccc(OC)c([N+](=O)[O-])c1 | - | 9.1 | - | - | - | - | -
COc1ccccc1C1=NOC(Cn2c(NCCCO)nc3c2c(=O)n(C)c(=O)n3C)C1 (stereo unspecified) | - | - | - | - | - | . | .
Cc1c(-c2ccccc2)nc2ccccc2c1C(=O)NCc1cccs1 | - | 8.1 | - | - | - | - | -
COc1ccc([C@H]2CC(=O)C=C(c3ccc4c(c3)OCCO4)C2)cc1 | - | 8.3 | - | - | - | - | -
COc1cccc(N(CC(=O)N2CCN(C)CC2)S(=O)(=O)c2ccccc2)c1 | - | 8.6 | - | - | - | - | -
OC(c1ccccc1)(c1ccccc1)C1CCN(CCCNc2ccc(C(F)(F)F)cc2)CC1 | - | - | - | - | - | . | .
CC(C)[C@H](N)C(=O)N[C@H]1CCC2C3CC=C4C[C@@H](O)CC[C@]4(C)C3CC[C@@]21C (stereo partly specified) | - | 19 | - | - | - | 44 | -
O=C1NC[C@H](CCCCN2C[C@H](Cc3ccc(O)cc3)N(CCc3ccc(O)cc3)C(=O)C2=O)N(CC2CCCCC2)C1=O | - | 8.5 | - | - | - | - | -
